Screening data (PubChem)
Pf Dd2 inh: qHTS Primary assay for Inhibitors of Plasmodium falciparum Dd2 growth in vitro; Potency, µM (series often up to 28.9 µM), for inactives: at the highest dose activity, negative = inhibition, most hits filed as inhibitors; P. falciparum Dd2 growth, SYBR Green, 72 h; actives 4.3% (n = 120,000); active = well fitted inhibition curve with a large enough effect;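 also: plate controls were DMSO vehicle for no effect and reference drug for full effect; nearly all actives have a fitted effect of over 65% in size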
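Readout: SYBR Green fluorescence, 485 nm excitation, 535 nm emission, after ~16 h lysis at 37C. Before that, Dd2-infected red cells (2.5% hematocrit) grew 72 h with compound, 29 uM top final concentration.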
Active calls of the source: *; i = inactive; [ ] = dose if it differs, or a comment. This excerpt belongs to a sample that is enriched for hits. Potency is read from the fitted curve at half-maximal effect.

SMILES | Pf Dd2 inh
CC(=O)NC[C@H]1C[C@@H]2CCN1C[C@@H]2c1cc(-c2ccc3ccccc3c2)nn1C | i
CCOc1ccc(NC(=O)c2cc(S(=O)(=O)N3CCOCC3)ccc2F)cc1 | i
CCN1c2cc(C(=O)Nc3cccc(C)c3)ccc2C(=O)N2CCCCCC21 (configuration not stated) | -15%
COC[C@H]1NC(=O)CC[C@H]1C(=O)Nc1cccc(OC(F)(F)F)c1 | -14%
CCOc1ccc(NCc2cccn2-c2nnc(N3CCC(C(=O)NCCc4ccc(OC)c(OC)c4)CC3)s2)cc1 | 7.1µM*
Cc1ccc(Cn2c(C3CCN(C(=O)c4ccc(C)cc4)CC3)n[nH]c2=O)cc1 | -24%
Cc1ccc(CNC(=O)c2c[nH]c3ccc(S(=O)(=O)N4CCOCC4)cc3c2=O)cc1 | -22%
CS(=O)(=O)N1CCC(OC2CCN(C(=O)Nc3ccccc3F)CC2)CC1 | i
CC(C)(C)OC(=O)N1CCC(c2c(C(=O)NCCc3ccsc3)cnn2-c2ccccc2Cl)CC1 | -6%
CCOc1ccccc1NC(=O)Cn1c(-c2ccc(F)cc2)nc(C)cc1=O | -19%
CN(C)c1cnn(CC(=O)N2CCC(C(=O)N3CCOCC3)CC2)c(=O)c1 | -19%
Cc1nc(-c2ccc(C(F)(F)F)cc2)cc([C@H]2CN3CC[C@H]2C[C@@H]3CNC(=O)N2CCOCC2)n1 | i
Cc1nc(N2CCC(C(=O)NCc3ccc4c(c3)OCO4)CC2)cc(C(F)(F)F)n1 | -16%
CCC(CC)NC(=O)CC1CCCN(c2cnn(CC)c(=O)c2)C1 (configuration not stated) | -9%
COc1cccc(CNC(=O)CN2C(=O)NC3(CCS(=O)(=O)CC3)C2=O)c1 | -22%
Cc1ccc(-c2cc3c(n2-c2ccccc2F)CC(C)(C)CC3=O)cc1 | -4%
CCOc1ccc(NC(=O)c2sc3nc4n(c(=O)c3c2C)CCCC4)cc1 | -9%
CC(=O)c1ccc(NC(=O)NC[C@H]2C[C@@H]3CCN2C[C@@H]3c2cc(-c3cccs3)nc(C)n2)cc1 | i
COc1ccc(CN2C[C@@H](CO)[C@H](c3nc(C)no3)C2)cc1OC | 10%
CC(C)CCN(C1CCOCC1)C1CCN(S(=O)(=O)c2cccnc2)CC1 | 10µM*
Cc1cnc(-c2ccccc2)n1C1CCN(C(=O)c2ccco2)CC1 | i
COc1ccc(-n2c3c(cc(-c4nc(-c5ccc(Cl)cc5)cs4)c2=O)C(=O)CC(C)(C)C3)cc1Cl | 8%
COc1ccc(CN2CCC3(CC2)C(=O)NCN3Cc2ccc(Cl)cc2)cc1 | 3.2µM*
CC(C)N1C(=O)C2(CCCC2)C1C(=O)N1CCCC1 (configuration not stated) | -10%
COC(=O)N1CCC2(CC1)Cc1ccccc1NC2=O | -17%[44.1 µM]
SMILES | Pf Dd2 inh
CCC(CC)c1cc([C@H]2CN3CC[C@H]2C[C@@H]3CNC(=O)COc2ccccc2)nc(-c2ccncc2)n1 | 0.45µM*
Cc1cnc(CCNC(=O)Nc2ccc3c(c2)OCCO3)n1C1CC1 | -16%
CN(Cc1ccccc1)C(=O)C(=O)Nc1ccc2nc3n(c(=O)c2c1)CCCCC3 | i
CC(=O)NC1(C)CCN(Cc2ccc(-c3ccc(N4CCOCC4)cc3)cc2)C1 (configuration not stated) | -21%[44.1 µM]
CCc1cccc(NC(=O)N2CCC(OC3CCN(Cc4ccccc4)CC3)CC2)c1 | -7%
COc1cc2c(cc1OC)C(COc1ccc3c(C)cc(=O)oc3c1)N(C(=O)c1ccc(C)cc1)CC2 (configuration not stated) | 11µM*
CN(C)c1ccc(C(CNC(=O)c2ccc(C(C)(C)C)cc2)N2CCCC2)cc1 (configuration not stated) | 6.3µM*
CCN1CCC(N(Cc2ccc(F)cc2)C(=O)Nc2ccc(C)c(F)c2)CC1 | 11µM*
COc1ccc(NC(=O)OC[C@H]2C[C@@H]3CCN2C[C@@H]3c2cc(-c3ccccc3OC)nn2C)cc1 | -26%
COc1ccc(C(=O)NC(c2ccccc2Cl)c2cc(Cl)c3cccnc3c2O)cc1 (configuration not stated) | 3.5µM*
CN1CCC2(C1)CN(Cc1ccccc1)c1ccc(C(=O)NC3COC3)cc12 (configuration not stated) | -23%[44.1 µM]
Cn1nc(-c2ccc3ccccc3c2)cc1[C@H]1CN2CC[C@H]1C[C@@H]2CNC(=O)COc1ccccc1 | -13%
COC[C@@H]1CN(c2cnccn2)C[C@H]1C(=O)NCCc1ccccn1 | 7%
CC(C)OCCCNc1nc2c([S+](=O)([O-])c3cccnc3)nnn2c2ccccc12 | 2%
COc1ccc(CCNC(=O)c2c(C)noc2-c2ccc3c(c2)OCO3)cc1OC | -13%
Cc1cccc(C(=O)N2CC(Oc3ccc(-c4nc(-c5ccccc5)no4)cc3)C2)c1 | i[5.79 µM]
O=C1NCc2ccccc2CC12CCN(Cc1cnc3ccccc3c1)C2 (configuration not stated) | -20%
Cc1nc(-c2ccc(C)c(S(=O)(=O)N3CCC(C(=O)Nc4ccc(Cl)cc4)CC3)c2)no1 | 11µM*
COc1cncc(Nc2cnc3ccc(-c4cccc(CO)c4)nn23)c1 | 13µM*
COc1ccc(-c2cnc3[nH]cc(CC(=O)Nc4ccc(OC)nc4)c3c2)cc1 | 11µM*
Cc1nc(-c2ccccc2Br)cc([C@H]2CN3CC[C@H]2C[C@@H]3CNC(=O)C2CC2)n1 | -1%
